Assays:
Assay in all cases: log2 ratio of Biotin-Ahx-Ub-VS probe labelling (fragment/DMSO); higher = less target engagement (more negative = stronger competition), active = hit call of the paper (q ≤ 0.05, log2 ratio ≤ -1)
Conditions in all cases: compound concentration: 200 uM; treatment time: 3 h
USP34 = USP34 (UniProt Q70CQ2)
Procedure, shortened: (§1)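 Global-median-normalised Spectronaut label-free quantities were compared by unpaired t-test, and values are average log2 ratios of fragment over vehicle. Only proteins with ≥2 unique peptides were used. HEK293T lysate (495 µg per sample) was treated in triplicate with fragment at 200 µM or vehicle for 3 h and then with Biotin-Ahx-Ub-VS at 0.5 µM final for 1 h. Labelled DUBs were then NeutrAvidin-enriched, digested with LysC and trypsin, and run by diaPASEF LC-MS/MS.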

USP36 = molecular target: T1, USP36 (UniProt Q9P275)
T1 sequence (whole entry): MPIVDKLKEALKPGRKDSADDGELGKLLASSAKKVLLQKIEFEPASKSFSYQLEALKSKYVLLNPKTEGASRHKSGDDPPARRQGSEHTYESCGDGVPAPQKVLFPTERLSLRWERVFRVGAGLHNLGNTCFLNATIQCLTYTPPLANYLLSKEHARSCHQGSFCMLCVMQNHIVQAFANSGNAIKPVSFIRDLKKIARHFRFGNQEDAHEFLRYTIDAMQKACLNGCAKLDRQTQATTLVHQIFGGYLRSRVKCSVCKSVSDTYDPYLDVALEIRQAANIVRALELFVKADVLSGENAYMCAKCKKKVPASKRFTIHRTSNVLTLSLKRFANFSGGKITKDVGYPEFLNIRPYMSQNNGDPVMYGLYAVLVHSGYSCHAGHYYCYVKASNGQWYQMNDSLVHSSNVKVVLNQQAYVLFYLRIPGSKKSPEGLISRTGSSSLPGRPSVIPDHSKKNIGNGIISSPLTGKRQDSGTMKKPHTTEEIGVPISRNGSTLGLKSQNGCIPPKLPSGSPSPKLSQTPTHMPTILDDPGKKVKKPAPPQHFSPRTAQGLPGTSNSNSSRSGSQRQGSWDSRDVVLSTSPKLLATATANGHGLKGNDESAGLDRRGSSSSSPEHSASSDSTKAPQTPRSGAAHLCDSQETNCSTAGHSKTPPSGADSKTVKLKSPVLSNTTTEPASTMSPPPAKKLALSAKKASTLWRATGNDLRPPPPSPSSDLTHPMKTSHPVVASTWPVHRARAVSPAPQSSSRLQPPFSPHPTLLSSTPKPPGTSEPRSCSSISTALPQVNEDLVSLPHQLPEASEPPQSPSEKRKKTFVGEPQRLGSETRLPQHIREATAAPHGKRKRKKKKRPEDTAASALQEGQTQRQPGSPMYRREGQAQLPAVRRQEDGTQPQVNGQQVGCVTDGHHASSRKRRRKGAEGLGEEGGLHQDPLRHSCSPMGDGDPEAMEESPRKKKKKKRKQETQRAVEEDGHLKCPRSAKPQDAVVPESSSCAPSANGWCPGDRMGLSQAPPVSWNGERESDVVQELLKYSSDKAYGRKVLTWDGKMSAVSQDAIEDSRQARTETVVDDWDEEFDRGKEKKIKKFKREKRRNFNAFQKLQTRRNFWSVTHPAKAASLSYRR
Procedure, shortened: as §1

USP38 = molecular target: T2, USP38 (UniProt Q8NB14)
T2 sequence (whole entry): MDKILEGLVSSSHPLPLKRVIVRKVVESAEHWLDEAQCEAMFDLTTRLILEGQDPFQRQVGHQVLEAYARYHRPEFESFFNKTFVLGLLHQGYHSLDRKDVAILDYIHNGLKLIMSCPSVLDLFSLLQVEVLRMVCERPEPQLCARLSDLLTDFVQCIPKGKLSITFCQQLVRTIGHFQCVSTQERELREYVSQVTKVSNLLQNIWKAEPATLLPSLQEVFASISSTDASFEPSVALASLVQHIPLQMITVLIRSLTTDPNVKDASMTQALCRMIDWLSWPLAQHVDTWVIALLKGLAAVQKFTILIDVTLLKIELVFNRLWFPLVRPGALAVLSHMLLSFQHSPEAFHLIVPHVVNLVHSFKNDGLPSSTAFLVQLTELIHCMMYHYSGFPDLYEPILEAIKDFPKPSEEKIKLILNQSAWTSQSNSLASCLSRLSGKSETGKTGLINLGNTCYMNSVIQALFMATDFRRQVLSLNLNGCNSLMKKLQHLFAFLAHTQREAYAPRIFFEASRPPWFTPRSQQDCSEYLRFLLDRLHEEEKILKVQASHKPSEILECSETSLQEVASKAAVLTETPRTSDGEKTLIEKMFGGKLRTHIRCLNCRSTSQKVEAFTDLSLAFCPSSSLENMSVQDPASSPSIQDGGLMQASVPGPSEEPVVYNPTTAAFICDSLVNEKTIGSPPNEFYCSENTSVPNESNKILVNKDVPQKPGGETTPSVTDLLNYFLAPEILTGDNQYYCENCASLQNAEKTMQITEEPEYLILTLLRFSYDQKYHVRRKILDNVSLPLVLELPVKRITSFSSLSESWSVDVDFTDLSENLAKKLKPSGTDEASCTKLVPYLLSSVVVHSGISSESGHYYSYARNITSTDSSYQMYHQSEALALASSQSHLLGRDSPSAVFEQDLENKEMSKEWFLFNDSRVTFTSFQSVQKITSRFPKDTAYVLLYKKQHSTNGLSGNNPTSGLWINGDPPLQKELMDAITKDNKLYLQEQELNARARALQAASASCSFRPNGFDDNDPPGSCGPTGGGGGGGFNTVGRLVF
Procedure, shortened: as §1

USP39 = molecular target: T3, USP39 (UniProt Q53GS9)
T3 sequence (whole entry): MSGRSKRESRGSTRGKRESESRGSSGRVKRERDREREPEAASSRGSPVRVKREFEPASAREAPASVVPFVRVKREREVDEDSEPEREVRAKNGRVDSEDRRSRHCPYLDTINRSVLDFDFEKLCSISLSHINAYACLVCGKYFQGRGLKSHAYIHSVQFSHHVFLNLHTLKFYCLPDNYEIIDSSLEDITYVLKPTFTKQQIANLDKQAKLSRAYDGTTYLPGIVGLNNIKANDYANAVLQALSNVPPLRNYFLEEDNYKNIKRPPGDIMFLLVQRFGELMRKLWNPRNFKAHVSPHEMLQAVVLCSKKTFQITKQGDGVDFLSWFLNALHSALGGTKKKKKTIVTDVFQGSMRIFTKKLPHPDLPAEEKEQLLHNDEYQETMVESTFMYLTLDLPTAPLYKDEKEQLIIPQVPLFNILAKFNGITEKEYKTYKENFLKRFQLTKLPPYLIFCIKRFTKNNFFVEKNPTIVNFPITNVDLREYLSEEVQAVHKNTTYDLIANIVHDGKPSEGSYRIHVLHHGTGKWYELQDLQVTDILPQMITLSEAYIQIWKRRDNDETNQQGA
Procedure, shortened: as §1

USP4 = molecular target: T4, USP4 (UniProt Q13107)
T4 sequence (whole entry): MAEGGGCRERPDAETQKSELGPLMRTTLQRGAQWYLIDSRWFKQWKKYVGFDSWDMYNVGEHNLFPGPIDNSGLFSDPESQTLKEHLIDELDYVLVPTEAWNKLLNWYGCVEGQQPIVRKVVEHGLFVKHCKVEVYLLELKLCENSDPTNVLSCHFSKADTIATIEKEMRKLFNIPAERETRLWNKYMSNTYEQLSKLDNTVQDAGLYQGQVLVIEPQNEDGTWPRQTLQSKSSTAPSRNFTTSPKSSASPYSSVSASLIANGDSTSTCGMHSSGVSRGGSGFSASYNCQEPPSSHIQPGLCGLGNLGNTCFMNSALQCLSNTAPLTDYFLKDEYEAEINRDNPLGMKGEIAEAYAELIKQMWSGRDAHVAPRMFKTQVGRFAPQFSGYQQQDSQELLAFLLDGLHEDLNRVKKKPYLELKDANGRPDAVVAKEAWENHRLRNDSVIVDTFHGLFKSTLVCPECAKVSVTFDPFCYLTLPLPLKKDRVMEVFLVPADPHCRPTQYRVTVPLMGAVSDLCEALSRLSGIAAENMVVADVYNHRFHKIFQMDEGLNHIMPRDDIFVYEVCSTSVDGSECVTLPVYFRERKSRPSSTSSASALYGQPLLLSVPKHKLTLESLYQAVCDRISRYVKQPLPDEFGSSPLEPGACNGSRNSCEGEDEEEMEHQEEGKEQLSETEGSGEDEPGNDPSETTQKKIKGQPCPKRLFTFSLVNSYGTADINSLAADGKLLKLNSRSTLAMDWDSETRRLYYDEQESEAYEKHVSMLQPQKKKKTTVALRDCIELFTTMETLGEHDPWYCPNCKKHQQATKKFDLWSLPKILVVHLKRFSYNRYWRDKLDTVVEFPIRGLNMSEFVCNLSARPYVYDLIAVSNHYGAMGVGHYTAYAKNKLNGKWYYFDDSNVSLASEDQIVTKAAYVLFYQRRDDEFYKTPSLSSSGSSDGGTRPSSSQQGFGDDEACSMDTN
Procedure, shortened: as §1

Measured: log2 ratio of Biotin-Ahx-Ub-VS probe labelling

USP34, sequence (Q70CQ2 whole entry, the tested form may be a part): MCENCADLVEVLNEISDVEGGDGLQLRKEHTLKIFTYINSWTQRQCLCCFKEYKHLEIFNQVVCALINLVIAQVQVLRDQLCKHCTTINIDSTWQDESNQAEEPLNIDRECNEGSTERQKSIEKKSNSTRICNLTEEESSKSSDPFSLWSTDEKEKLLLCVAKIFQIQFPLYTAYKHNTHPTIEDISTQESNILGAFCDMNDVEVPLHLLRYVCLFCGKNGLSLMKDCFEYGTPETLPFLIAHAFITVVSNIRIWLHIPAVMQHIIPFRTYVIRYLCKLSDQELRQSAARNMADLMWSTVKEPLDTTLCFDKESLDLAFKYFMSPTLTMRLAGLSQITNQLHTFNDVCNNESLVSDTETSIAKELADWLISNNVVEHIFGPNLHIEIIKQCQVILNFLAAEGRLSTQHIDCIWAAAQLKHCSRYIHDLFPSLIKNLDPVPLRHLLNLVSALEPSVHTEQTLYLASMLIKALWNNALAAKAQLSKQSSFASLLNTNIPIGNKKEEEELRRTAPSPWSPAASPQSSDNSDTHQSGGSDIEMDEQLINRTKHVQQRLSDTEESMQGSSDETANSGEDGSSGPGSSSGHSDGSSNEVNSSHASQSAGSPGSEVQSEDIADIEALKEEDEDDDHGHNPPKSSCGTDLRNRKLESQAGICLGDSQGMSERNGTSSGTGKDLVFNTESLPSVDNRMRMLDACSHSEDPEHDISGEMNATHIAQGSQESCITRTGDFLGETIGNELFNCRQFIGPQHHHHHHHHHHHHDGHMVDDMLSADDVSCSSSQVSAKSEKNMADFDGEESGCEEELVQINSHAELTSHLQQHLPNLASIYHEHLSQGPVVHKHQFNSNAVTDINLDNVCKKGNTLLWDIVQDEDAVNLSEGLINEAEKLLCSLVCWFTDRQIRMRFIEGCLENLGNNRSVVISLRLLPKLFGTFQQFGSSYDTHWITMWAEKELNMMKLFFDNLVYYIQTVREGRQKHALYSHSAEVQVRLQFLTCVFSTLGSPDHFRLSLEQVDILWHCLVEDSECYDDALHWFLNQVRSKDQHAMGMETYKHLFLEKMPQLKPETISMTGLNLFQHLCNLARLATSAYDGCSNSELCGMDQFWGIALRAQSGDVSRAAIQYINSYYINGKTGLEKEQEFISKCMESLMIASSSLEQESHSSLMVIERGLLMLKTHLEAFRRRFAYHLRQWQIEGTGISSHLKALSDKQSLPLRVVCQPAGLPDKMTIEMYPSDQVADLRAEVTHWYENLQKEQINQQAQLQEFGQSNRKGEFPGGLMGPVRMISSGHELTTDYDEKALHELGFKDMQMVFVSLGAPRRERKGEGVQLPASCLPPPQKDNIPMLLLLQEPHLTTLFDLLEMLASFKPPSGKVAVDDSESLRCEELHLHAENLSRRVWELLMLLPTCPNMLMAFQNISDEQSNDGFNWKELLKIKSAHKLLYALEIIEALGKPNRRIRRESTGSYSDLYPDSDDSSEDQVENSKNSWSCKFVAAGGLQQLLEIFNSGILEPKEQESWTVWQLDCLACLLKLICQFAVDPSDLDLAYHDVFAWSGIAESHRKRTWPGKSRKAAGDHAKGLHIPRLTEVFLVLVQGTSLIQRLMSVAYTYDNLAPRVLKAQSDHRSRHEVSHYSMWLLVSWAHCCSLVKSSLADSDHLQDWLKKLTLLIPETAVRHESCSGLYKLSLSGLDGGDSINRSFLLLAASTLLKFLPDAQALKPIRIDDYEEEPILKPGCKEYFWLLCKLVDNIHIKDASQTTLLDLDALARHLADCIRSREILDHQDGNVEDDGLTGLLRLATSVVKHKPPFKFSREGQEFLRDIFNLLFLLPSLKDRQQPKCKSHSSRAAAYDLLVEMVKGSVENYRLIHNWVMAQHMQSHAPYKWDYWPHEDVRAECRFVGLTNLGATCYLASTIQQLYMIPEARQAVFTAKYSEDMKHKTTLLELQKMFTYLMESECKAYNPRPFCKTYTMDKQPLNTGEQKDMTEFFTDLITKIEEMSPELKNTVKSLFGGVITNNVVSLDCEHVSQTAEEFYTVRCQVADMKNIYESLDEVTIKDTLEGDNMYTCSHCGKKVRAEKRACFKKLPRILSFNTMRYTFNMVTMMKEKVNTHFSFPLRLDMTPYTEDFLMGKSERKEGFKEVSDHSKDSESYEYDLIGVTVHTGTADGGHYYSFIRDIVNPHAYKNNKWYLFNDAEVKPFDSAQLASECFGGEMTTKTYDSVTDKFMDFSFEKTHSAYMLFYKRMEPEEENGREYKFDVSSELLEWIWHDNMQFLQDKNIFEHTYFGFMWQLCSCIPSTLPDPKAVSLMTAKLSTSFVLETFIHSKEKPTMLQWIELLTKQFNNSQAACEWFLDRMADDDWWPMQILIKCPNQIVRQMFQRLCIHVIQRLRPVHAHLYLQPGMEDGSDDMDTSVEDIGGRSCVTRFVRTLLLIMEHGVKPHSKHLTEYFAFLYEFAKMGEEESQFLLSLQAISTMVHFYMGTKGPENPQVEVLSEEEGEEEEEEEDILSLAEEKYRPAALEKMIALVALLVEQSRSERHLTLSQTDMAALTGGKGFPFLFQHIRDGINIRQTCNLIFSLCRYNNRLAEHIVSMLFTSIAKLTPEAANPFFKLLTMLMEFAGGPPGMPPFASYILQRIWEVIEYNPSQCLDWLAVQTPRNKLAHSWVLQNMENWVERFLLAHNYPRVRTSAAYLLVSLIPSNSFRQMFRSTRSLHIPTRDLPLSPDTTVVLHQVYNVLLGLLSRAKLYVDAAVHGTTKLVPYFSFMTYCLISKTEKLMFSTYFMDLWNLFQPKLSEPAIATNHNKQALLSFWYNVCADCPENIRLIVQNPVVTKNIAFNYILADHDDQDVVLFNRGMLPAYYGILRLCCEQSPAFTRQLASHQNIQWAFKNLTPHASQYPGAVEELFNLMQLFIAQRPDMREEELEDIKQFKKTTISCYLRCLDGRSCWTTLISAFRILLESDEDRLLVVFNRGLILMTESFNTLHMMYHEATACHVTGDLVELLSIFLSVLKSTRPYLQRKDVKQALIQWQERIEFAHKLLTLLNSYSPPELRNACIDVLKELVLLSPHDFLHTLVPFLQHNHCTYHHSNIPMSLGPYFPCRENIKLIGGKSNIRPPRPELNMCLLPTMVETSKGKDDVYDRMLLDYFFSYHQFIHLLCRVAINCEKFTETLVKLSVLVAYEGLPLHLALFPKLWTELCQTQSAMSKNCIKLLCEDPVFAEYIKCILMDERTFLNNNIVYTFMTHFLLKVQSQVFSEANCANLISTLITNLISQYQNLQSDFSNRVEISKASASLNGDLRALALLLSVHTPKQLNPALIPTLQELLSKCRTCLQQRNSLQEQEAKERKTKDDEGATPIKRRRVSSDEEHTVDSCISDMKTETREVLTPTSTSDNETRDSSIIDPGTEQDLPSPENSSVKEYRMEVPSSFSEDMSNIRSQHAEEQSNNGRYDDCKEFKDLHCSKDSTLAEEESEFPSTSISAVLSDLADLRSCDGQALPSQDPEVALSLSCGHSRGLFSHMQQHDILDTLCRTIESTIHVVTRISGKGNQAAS

Cc1ccc(CC(NC(=O)CCl)c2ccccn2)cc1.Cl (stereo not given)
inactive: USP34 -0.162 | USP36 0.13 | USP38 -0.114 | USP39 -0.181 | USP4 0.169

From the supplement of paper PMC11732987, “Enantioselective OTUD7B fragment discovery through chemoproteomics screening and high-throughput optimisation” (Communications Chemistry, 2025)
